Our source for the Potency and outcome values is PubChem BioAssay (Tox21).

Experiment [1] in a line: qHTS assay to identify small molecule antagonists of the estrogen receptor alpha (ER-alpha) signaling pathway using the BG1 cell line in the presence of 0.1 nM 17-beta-estradiol - cell viability counter screen (AID 1259241). Also: nearly all actives have a fitted effect of over 40% in size. The essentials:
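CellTiter-Fluor read (30 min, 37C) on ER-alpha/ERE-luc VM7Luc4E2 cells; 22 hr compound treatment; agonist 0.1 nM E2 final; same-well multiplex.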
On the technique in general: qHTS replaces the single test concentration by a dilution series.

Experiment [2] in a line: qHTS assay to identify small molecule antagonists of the androgen receptor (AR) signaling pathway using the MDA cell line in the presence of 0.5 nM R1881 - cell viability counter screen (AID 1259242). Also: nearly all actives have a fitted effect of over 45% in size. The procedure, abridged: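 Steps: plate MDA-kb2 cells, rest 5 hr at 37C without CO2; pin in compounds in DMSO; add R1881 to 0.5 nM final; incubate 16 hr; add CellTiter-Fluor, 30 min; read fluorescence.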

Experiment [3] addresses Estrogen receptor (Homo sapiens) (UniProt P03372). Kind of experiment: qHTS assay to identify small molecule antagonists of the estrogen receptor alpha (ER-alpha) signaling pathway using the BG1 cell line in the presence of 0.1 nM 17-beta-estradiol (AID 1259244). Also: nearly all actives have a fitted effect of over 50% in size. The procedure, abridged:
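Antagonist mode: compounds in DMSO are pinned onto VM7Luc4E2 reporter cells, 0.1 nM final 17beta-estradiol is added, and after 22 h at 37C luciferase luminescence is measured with ONE-Glo.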

Experiment [4] can be described thus: qHTS assay to identify small molecule HDAC inhibitors (AID 1259364).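 Also: wild-type HCT-116 cells with endogenous class I/II HDAC activity; top concentration of the series differs between compounds; nearly all actives have a fitted effect of over 45% in size.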 The essentials: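 Cells (HCT-116, wild type) are seeded at 1,500 per well, incubated overnight, treated with compound in DMSO for 2 hr, then developed with HDAC-Glo I/II reagent for 30 min at room temperature.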
Experiment [5] in a line: qHTS assay to identify small molecule HDAC inhibitors - cell viability counter screen (AID 1259365). Also: series mostly up to about 92 µM; nearly all actives have a fitted effect of over 50% in size. The essentials: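 To flag cytotoxic hits, 1,500 wild-type HCT-116 cells per well, plated the day before, receive test compounds for 2hr at 37 C before CellTiter-Glo reagent and a luminescence read.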
Experiment [6] in a line: qHTS assay to identify small molecule agonists of the sonic hedgehog signaling (Shh) pathway - cell viability counter screen (AID 1259366). Also: nearly all actives have a fitted effect of over 50% in size. The essentials:
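Fluorescence from CellTiter-Fluor reports live cells in this counter screen. NIH/3T3-derived Gli1-Luc reporter cells receive test compounds for 24hr at 37C; reagent goes in at 23hr.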

Experiment [7] can be described thus: qHTS assay to identify small molecule antagonists of the sonic hedgehog signaling (Shh) pathway - cell viability counter screen (AID 1259367). Also: nearly all actives have a fitted effect of over 55% in size. The procedure, abridged:
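Tox21 library chemicals were tested on a Gli1-Luc NIH/3T3 clone (2,000 cells/well) stimulated by conditioned medium; viability was quantified as fluorescence from CellTiter-Fluor reagent added at 23 hr.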

Experiment [8] in a line: qHTS assay to identify small molecule agonists of the sonic hedgehog signaling (Shh) pathway (AID 1259368; calls by dose curve;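 also: NIH/3T3-derived 3T3Gli1-Luc cells carrying a stable Gli1-driven firefly luciferase reporter; series mostly up to about 92 µM; nearly all actives have a fitted effect of over 15% in size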). The procedure, abridged: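 Cells of a mouse NIH/3T3 clone stably expressing luciferase under the Gli1 transcriptional response element are exposed to test chemicals for 24 hr at 37 C. Pathway activation is detected as a rise in luminescence.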
A short description of experiment [9]: qHTS assay to identify small molecule antagonists of the sonic hedgehog signaling (Shh) pathway (AID 1259369; calls by dose curve; also: nearly all actives have a fitted effect of over 45% in size). The essentials:
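Cells are plated and held 4hr at 37 C, compounds (DMSO) are pinned in, conditioned medium is added to stimulate the pathway, and after 24hr luciferase reagent is added for 30min before luminescence is read.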

Experiment [10] concerns the target Estrogen receptor beta (Homo sapiens) (UniProt Q92731). Kind of experiment: qHTS assay to identify small molecule agonists of the estrogen receptor beta (ER-beta) signaling pathway (AID 1259377; active = well fitted activation curve with a large enough effect in the signal ratio in the repeat runs, not every such curve was filed as active; the % refers to the signal ratio). The essentials:
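Screening used GripTite ER-beta-UAS-bla cells held in 2% charcoal-stripped FBS medium. After overnight (16 hr) compound incubation at 37C, beta-lactamase activity was detected with a FRET substrate by fluorescence.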

The target is the same in experiment [11]. Kind of experiment: qHTS assay to identify small molecule antagonists of the estrogen receptor beta (ER-beta) signaling pathway (AID 1259378; active = well fitted inhibition curve with a large enough effect in the signal ratio in the repeat runs, not every such curve was filed as active; the % refers to the signal ratio). The procedure, abridged:
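ER-beta-UAS-bla HEK293T cells in 2% charcoal-stripped FBS medium treated with compound plus 1nM final 17-beta-estradiol for 16 hr at 37C. Beta-lactamase reporter read by FRET substrate fluorescence after 2 hours at room temperature.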

The nature of experiment [12]: qHTS assay to identify small molecule agonists of the androgen receptor (AR) signaling pathway in the presence of an antagonist - cell viability counter screen (AID 1259379).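 Also: MDA-kb2 human breast cancer cells carrying an MMTV luciferase reporter; series mostly up to about 92 µM; nearly all actives have a fitted effect of over 25% in size.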 The procedure, abridged: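 Cytotoxicity is assessed by CellTiter-Fluor in MDA-kb2 cells carrying an MMTV-driven luciferase reporter. Cells receive 3.0uM nilutamide plus compounds at 15 concentrations and incubate 16 hr at 37C without CO2 before fluorescence reading.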

Experiment [13] in a line: qHTS assay to identify small molecule agonists of the estrogen receptor beta (ER-beta) signaling pathway - cell viability counter screen (AID 1259380). Also: nearly all actives have a fitted effect of over 30% in size. Also: potency is read from the fitted curve at half-maximal effect. The essentials:
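Cytotoxicity is measured in parallel with the reporter screen: after 16 hr compound exposure at 37C and a 2 hr LiveBLAzer step, CellTiter-Glo is added to the same ER-beta-UAS-bla HEK293T wells and luminescence read after 30 min.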

Experiment [14] is described as follows: qHTS assay to identify small molecule antagonists of the estrogen receptor beta (ER-beta) signaling pathway - cell viability counter screen (AID 1259382). Also: nearly all actives have a fitted effect of over 55% in size. Also: potency is read from the fitted curve at half-maximal effect. The essentials:
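Cytotoxicity counter screen multiplexed with the beta-lactamase antagonist assay: GripTite HEK293T ER-beta-bla cells were treated 16 hr with test chemicals in the presence of 1nM 17-beta-estradiol, and viability was measured by CellTiter-Glo.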

Experiment [15] deals with Estrogen receptor (Homo sapiens) (UniProt P03372). Kind of experiment: qHTS assay to identify small molecule agonists of the estrogen receptor alpha (ER-alpha) signaling pathway in the presence of an antagonist (AID 1259383; calls by dose curve; also: top concentration of the series differs between compounds; nearly all actives have a fitted effect of over 15% in size). The essentials:
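Agonist-mode confirmation in the presence of the ER antagonist ICI-182,780 at 10.0nM final. Breast-derived VM7Luc4E2 reporter cells were exposed to compounds for 22hr, and ERE-driven luciferase was quantified by luminescence.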

A short description of experiment [16]: qHTS assay to identify small molecule agonists or antagonists of the thyroid stimulating hormone receptor (TSHR) signaling pathway - wild type cell line counter screen (AID 1259384; calls by dose curve). The essentials: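 Wild-type Hek293 cells, 800/well, 18 h at 37C, then compound with Ro20-1724 for 30 min RT. cAMP by HTRF (cAMP-d2/anti-cAMP cryptate), 1 h RT, fluorescence read. 15 concentrations, triplicates.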

The target of experiment [17] is Thyrotropin receptor (Homo sapiens) (UniProt P16473). In words: qHTS assay to identify small molecule antagonists of the thyroid stimulating hormone receptor (TSHR) signaling pathway (AID 1259385; calls by dose curve; also: nearly all actives have a fitted effect of over 20% in size). The procedure, abridged:
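TSHR-HEK293 cells (800/well) plated 18 h, then compounds with Ro20-1724 and TSH at 1.5 ng/mL final, 30 min at room temperature. cAMP quantified by HTRF (cAMP-d2/anti-cAMP-cryptate, 1 h); 15 concentrations in triplicate.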

Experiment [18] concerns the target Androgen receptor (Homo sapiens) (UniProt P10275). Kind of experiment: qHTS assay to identify small molecule antagonists of the androgen receptor (AR) signaling pathway using the MDA cell line in the presence of 0.5 nM R1881 (AID 1259243). Also: nearly all actives have a fitted effect of over 50% in size. The procedure, abridged: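 Stably transfected MDA-kb2 cells express luciferase from an MMTV promoter bearing both AR and GR response elements. Compounds plus 0.5 nM R1881 (final) were incubated 16 hr at 37C without CO2, then luminescence measured.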

Experiment [19] has the same target. In words: qHTS assay to identify small molecule agonists of the androgen receptor (AR) signaling pathway in the presence of an antagonist (AID 1259381; calls by dose curve; also: nearly all actives have a fitted effect of over 15% in size). The essentials:
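Agonist-mode confirmation screen: human MDA-kb2 cells stably expressing luciferase under an MMTV promoter bearing AR and GR response elements, co-treated with 3.0uM nilutamide (final). Luminescence measured after 16hr compound incubation.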

The structures appear in SMILES notation. A number with no mark means an inactive call. Results filed as inconclusive are left out. Activity calls are given as the source filed them. Unless noted, calls follow the shape of the dose curve; as a rule, active = well fitted curve in the direction sought with a large enough effect in the repeat runs; inconclusive = weak or mixed curves; inactive = no such curve, though single readings can be large; an effect the other way counts as inactive or inconclusive.

Chain of Estrogen receptor (Homo sapiens) (P03372 whole entry, looked up): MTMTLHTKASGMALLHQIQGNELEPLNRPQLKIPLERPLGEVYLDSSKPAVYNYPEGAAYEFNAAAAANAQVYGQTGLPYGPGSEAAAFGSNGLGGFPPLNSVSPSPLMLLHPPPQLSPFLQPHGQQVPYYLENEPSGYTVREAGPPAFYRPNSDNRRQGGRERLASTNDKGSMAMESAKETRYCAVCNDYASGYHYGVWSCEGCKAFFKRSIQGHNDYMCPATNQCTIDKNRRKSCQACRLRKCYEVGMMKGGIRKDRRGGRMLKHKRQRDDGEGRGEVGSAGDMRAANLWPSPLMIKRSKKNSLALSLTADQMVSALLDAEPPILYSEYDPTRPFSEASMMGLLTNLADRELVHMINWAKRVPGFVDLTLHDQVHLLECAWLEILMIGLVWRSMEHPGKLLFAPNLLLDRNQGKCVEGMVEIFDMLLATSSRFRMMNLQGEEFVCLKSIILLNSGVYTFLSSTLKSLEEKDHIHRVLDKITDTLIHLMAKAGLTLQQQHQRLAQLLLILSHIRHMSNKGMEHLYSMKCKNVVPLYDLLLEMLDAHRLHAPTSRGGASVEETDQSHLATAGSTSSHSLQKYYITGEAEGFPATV
Chain of Thyrotropin receptor (Homo sapiens) (P16473 whole entry, looked up): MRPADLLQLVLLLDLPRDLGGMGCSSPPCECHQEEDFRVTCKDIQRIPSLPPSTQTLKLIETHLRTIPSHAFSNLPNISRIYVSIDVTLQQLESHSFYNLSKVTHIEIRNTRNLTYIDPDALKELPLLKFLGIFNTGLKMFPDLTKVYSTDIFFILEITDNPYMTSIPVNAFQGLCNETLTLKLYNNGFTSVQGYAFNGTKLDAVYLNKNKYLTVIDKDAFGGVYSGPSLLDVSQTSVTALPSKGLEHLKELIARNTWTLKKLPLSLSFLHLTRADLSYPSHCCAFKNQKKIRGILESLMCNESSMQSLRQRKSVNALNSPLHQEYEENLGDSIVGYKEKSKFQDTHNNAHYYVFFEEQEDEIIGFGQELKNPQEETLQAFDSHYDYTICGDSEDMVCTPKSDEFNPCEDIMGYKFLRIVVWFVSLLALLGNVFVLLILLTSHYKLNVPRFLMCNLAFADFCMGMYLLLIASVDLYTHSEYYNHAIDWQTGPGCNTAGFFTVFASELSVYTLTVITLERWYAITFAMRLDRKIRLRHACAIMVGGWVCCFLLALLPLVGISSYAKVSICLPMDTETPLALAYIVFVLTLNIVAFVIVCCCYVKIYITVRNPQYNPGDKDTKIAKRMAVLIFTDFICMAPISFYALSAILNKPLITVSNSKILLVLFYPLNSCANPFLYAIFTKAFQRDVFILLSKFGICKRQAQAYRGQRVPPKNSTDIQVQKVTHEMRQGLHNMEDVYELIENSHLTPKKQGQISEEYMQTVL
Chain of Estrogen receptor beta (Homo sapiens) (Q92731 whole entry, looked up): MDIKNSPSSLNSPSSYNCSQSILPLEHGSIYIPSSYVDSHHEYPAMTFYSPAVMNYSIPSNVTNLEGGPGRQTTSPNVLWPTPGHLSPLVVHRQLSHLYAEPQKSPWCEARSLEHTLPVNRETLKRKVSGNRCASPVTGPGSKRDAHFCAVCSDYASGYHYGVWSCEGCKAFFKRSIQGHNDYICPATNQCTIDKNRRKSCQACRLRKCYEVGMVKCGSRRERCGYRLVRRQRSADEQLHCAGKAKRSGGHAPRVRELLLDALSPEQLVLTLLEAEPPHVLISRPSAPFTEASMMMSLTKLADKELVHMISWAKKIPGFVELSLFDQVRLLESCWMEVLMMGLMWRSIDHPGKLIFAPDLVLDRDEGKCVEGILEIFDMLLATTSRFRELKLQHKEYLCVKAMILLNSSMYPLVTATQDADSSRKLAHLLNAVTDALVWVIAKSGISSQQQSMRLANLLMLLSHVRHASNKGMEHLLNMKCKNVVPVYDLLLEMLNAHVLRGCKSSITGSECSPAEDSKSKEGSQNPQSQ
Chain of Androgen receptor (Homo sapiens) (P10275 whole entry, looked up): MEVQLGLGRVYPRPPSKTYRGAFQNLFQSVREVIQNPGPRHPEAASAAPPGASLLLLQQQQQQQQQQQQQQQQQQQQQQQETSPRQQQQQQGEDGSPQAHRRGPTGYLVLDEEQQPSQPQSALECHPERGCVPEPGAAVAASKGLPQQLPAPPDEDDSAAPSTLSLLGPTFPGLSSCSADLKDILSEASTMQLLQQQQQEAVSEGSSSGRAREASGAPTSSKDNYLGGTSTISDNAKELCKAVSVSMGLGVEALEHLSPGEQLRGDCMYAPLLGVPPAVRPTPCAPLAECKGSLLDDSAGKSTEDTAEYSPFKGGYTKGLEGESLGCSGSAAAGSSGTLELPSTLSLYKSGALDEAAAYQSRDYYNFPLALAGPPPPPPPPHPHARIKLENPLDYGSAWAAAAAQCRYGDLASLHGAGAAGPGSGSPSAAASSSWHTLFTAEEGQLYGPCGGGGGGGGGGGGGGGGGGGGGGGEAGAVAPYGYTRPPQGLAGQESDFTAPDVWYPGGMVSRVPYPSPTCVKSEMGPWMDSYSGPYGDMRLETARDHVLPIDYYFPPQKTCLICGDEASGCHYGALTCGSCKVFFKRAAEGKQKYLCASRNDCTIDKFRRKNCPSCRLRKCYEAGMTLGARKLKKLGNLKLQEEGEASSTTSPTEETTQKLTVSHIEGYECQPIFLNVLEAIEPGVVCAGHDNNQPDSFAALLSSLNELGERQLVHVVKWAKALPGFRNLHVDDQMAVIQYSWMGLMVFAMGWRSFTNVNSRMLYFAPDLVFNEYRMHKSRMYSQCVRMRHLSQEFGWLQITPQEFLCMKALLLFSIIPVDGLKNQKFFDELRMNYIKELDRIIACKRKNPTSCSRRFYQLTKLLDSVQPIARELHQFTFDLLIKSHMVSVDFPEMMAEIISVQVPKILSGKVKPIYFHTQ

With `C/C(=C(\CCO)SS/C(CCO)=C(\C)N(C=O)Cc1cnc(C)nc1N)N(C=O)Cc1cnc(C)nc1N`, the Potency entry in [1], in [2], in [3], in experiment [4], in [6] and in experiment [7] was “inactive” each time. Also, the Potency result in experiment [8], in experiment [9], in experiment [10], in experiment [11], in experiment [12] and in experiment [13] was “inactive” throughout. The Potency entry in experiment [14], in experiment [15] and in experiment [17] was “inactive” in each case. In addition, the result in experiment [5] and in [16] was inactive.

Take `Cc1cc(SC2=C(O)C[C@@](CCc3ccc(N)cc3)(C(C)C)OC2=O)c(C(C)(C)C)cc1CO`: the Potency entry in experiment [1], in experiment [2], in experiment [18], in experiment [6], in experiment [7] and in experiment [8] was “inactive” each time. For the same compound, the Potency result in experiment [9], in experiment [12], in experiment [13], in [19], in [14] and in experiment [17] was “inactive” each time. Also, the call in [5] and in [16] was inactive.

As for `CC(C)(C)N`, the Potency result in [1], in experiment [2], in experiment [3], in experiment [4], in [6] and in [7] was “inactive” throughout. The Potency result in [8], in experiment [9], in experiment [12], in experiment [13], in [14] and in [15] was “inactive” throughout. Moreover, in experiment [17], the Potency result is “inactive”. Further, the result in [5] and in experiment [16] was inactive.

In the case of `CCCCOc1ccc(N)cc1`, the Potency entry in experiment [1], in experiment [2], in experiment [3], in [4], in experiment [6] and in experiment [7] was “inactive” throughout. Also, the Potency result in [8], in experiment [9], in experiment [10], in [12], in experiment [13] and in experiment [14] was “inactive” each time. For the same compound, in experiment [17], the Potency entry is “inactive”. The call in experiment [5] and in experiment [16] was inactive.

`CCCCCCCCCCCC(=O)OCC`: the Potency entry in experiment [1], in [2], in experiment [3], in experiment [4], in experiment [6] and in [7] was “inactive” throughout. Moreover, the Potency result in [8], in experiment [9], in experiment [10], in [11], in [12] and in experiment [13] was “inactive” in each case. Moreover, the Potency result in experiment [14], in [15] and in experiment [17] was “inactive” each time. Also, in [5], the outcome was inactive.

Turning to `COC(=O)c1cc(Cl)ccc1[N+](=O)[O-]`, the Potency result in [1], in experiment [2], in experiment [3], in experiment [4], in experiment [6] and in experiment [7] was “inactive” in each case. Besides, the Potency entry in [8], in [9], in [10], in [11], in [13] and in [14] was “inactive” each time. Also, the Potency entry in experiment [15] and in experiment [17] was “inactive” in each case. The outcome in experiment [5] was inactive.

On to `CC(C)CC(C)(C)C`, for which the Potency entry in experiment [1], in [2], in [3], in [4], in [6] and in experiment [7] was “inactive” throughout. Besides, the Potency entry in experiment [8], in experiment [9], in experiment [12], in [15] and in experiment [17] was “inactive” throughout. Also, the call in experiment [5] and in experiment [16] was inactive. In addition, the values for the Potency in experiment [13] and in experiment [14] were 35.7 µM (active) and 31.8 µM (active), respectively.

`CCCCCCOC(=O)c1ccccc1`: the Potency result in [1], in experiment [2], in experiment [3], in [4], in experiment [6] and in experiment [7] was “inactive” in each case. The Potency result in [8], in experiment [9], in [10], in experiment [11], in experiment [12] and in experiment [15] was “inactive” each time. Moreover, the Potency result in experiment [17] was “inactive”. Also, the call in experiment [5] was inactive. Moreover, the Potency in experiment [13] was 27.3 µM (active).

As to `CC(CCl)OC(C)CCl` (configuration not stated), the Potency result in experiment [1], in [2], in experiment [3], in [4], in experiment [6] and in experiment [7] was “inactive” in each case. Also, the Potency entry in [8], in experiment [9], in [11], in [13], in experiment [14] and in experiment [15] was “inactive” each time. Further, the Potency result in experiment [17] is “inactive”. Further, the compound was called inactive in experiment [5] and in [16].
